Source: PubChem BioAssay (National Center for Advancing Translational Sciences (NCATS))
Pf growth 48h: P. falciparum growth inhibition at 48 hours (one generation) | P. falciparum luciferase growth in erythrocytes, 48 h | Potency, µM (series often up to 28.7 µM), without a hit: at the highest dose activity change, negative = inhibition, hits mostly inhibitors | 5.9% of 310,000 active | AID 504832; further: potency means the concentration at half of the fitted maximal effect; on the % scale 0 is the no-effect control and ±100 the full control effect
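Luminescence readout; reporter = integrated firefly luciferase in P. falciparum. RBC culture at 2% hematocrit, 0.1% parasitemia final, 37 C/5% CO2; decreased signal taken as growth inhibition.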
HCMV inh: human cytomegalovirus inhibition. activity change, negative = inhibition, % at 57.5 µM. HFF cells, HCMV-luciferase reporter, 72 h; hits give low values. 4.5% of 410,000 active. AID 1259415; in the data active means activity change below about -60%; inconclusive means no clear call, values can overlap the other calls; inactive means above about -39%; further: on the % scale 0 is the no-effect control and ±100 the full control effect
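Luciferase read-out from HCMV-luciferase-infected HFFs (MOI 1 PFU/cell) 72 h post infection at 37C; compounds added after 16 h cell attachment; activity normalized between buffer-only basal and Salinomycin (10uM) inhibitor controls.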
SARS PLpro yeast: blocks SARS-CoV papain-like protease in a yeast assay; S. cerevisiae expressing SARS-CoV PLpro, growth rescue; Potency, µM (highest dose often 32.9 µM), for inactives: top-dose activity, positive = growth rescue, usual class: activators; 0.19% of 330,000 active; calls by dose curve; further: potency means the concentration at half of the fitted maximal effect; 0% is about no effect; nearly all actives have a fitted effect of over 55% in size
HCV inh: inhibitors of hepatitis C virus infection | Huh7.5.1 HCVcc-Cre infection, luciferase reporter, 44 h | Potency, µM (series often up to 41.8 µM), inactives show top-dose activity change, negative = inhibition, hits mostly inhibitors | 3.4% of 340,000 active | AID 651820; further: potency means the concentration at half of the fitted maximal effect; on the % scale 0 is the no-effect control and ±100 the full control effect
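Cells seeded at 1,000/well and cultured 4 h, then compounds added followed by HCVcc-Cre virus (~0.5 moi). After 44 h further culture, luciferase substrate was added, plates held 15 min at room temperature, and luminescence read for 15 sec.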
Pf growth 96h: P. falciparum growth inhibition at 96 hour, primary screen for plastid delayed-death inhibitors; P. falciparum luciferase reporter growth, 96 h; Potency, µM (doses to about 28.7 µM), without a hit: top-dose activity change, negative = inhibition, actives largely listed as inhibitors; 6.9% of 320,000 active; AID 504834; further: potency means the concentration at half of the fitted maximal effect; on the % scale 0 is the no-effect control and ±100 the full control effect
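96 h incubation, 37 C, 5% CO2, of luciferase-reporter P. falciparum-infected RBCs (2% hematocrit, 0.05% parasitemia final) with test compounds; endpoint luminescence.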
Sm TGR inh: inhibitors of Schistosoma mansoni thioredoxin glutathione reductase. purified TGR, DTNB reduction, TNB absorbance 405 nm. Potency, µM (highest dose often 114 µM), for inactives: at the highest dose activity change, negative = inhibition, usual class: inhibitors. 3% of 360,000 active. AID 485364; further: potency means the concentration at half of the fitted maximal effect; on the % scale 0 is the no-effect control and ±100 the full control effect; nearly all actives have a fitted effect of over 60% in size
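Kinetic colorimetric format: TGR-catalysed, NADPH-driven DTNB reduction monitored via TNB absorbance. Enzyme dispensed at 20 nM; compound exposure 15 min at room temperature before reaction start.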
* hit, by the source's call; ? = inconclusive; / = no result given; ! = a repeat was not active; [ ] = another dose, or the depositor's remark. Hits are enriched below; roughly 15% of the tested compounds scored in any of these assays. Unless noted, the call rests on the fitted dose curve; in most records, active means well fitted curve in the direction sought with a large enough effect; inconclusive means small, poorly fitted or top-dose-only effect, or another doubt; inactive means no such curve, though single readings can be large; an effect the other way counts as inactive or inconclusive.

SMILES	Pf growth 48h	HCMV inh	SARS PLpro yeast	HCV inh	Pf growth 96h	Sm TGR inh
CCOc1cc([N+](=O)[O-])cc(/C=N/NC(=O)c2c(-c3ccccc3)noc2C)c1O	17.7%	/	?	1.7%	13.1µM*	-12.4%
O=c1[nH]c(C2CCCN(S(=O)(=O)c3ccccc3)C2)nc2c1nnn2Cc1ccccc1 (stereo unspecified)	10.4µM*	-23.6	0.0%	3.9%	-39.9%	89.1µM*
COc1ccc(NC(=O)Nc2cc(NC(=O)Nc3ccc(OC)cc3)c(C)nc2C)cc1	2.7%	-24.8	10.4%	-0.8%	36.6%	-2.2%
CCC(C)NC(=O)c1ccccc1NC(=O)/C(=C/c1ccc(OC)cc1)c1ccccc1 (stereo unspecified)	?	12.4	-13.5%	20.2%	11.7µM*	-2.6%
CCc1c(O)nc(SCC(=O)Nc2ccccc2)n(-c2ccccc2C)c1=O	/	0.0	/	/	/	/
O=C(c1cc(-c2cccc(Cl)c2)on1)N1CCCCC1	/	71.7	/	/	/	0.5%
CCc1nnc(NC(=O)c2cccc(S(=O)(=O)N3CCN(c4ccccc4)CC3)c2)s1	/	11.2	16.1%	-18.5%	10.4µM*	13.5%[11.4 µM]
FC(F)Sc1ccc(NC(=S)NCC2CCCCC2)cc1	/	-96.7*	-31.7%	31.6µM*	-104.9%	1.5%
CC(NC(=O)c1ccc(Cl)cc1Cl)C(c1ccccc1)N1CCOCC1 (stereo unspecified)	-12.4%	-66.1*	-1.7%	13.4%	-24.6%	17.9%
COc1ccc(NC(=O)Nc2nnc(Cc3ccc(OC)c(OC)c3)s2)cc1	-29.4%	-12.0	6.5%	3.0%	11.7µM*	19.6%
COC(=O)CSc1nc2sc3c(c2c(=O)n1-c1ccccc1C)CC(C)(C)OC3	/	10.0	/	/	/	-0.9%
COc1ccc(C(=O)NCCn2cc(SCC(=O)Nc3ccc(F)cc3)c3ccccc32)cc1	/	0.2	/	/	/	10.9%
COc1ccc(/C=N/NC(=O)c2[nH]c3ccc(Cl)cc3c2-c2ccccc2)c(C(=O)O)c1OC	/	-99.4*	-0.1%	6.0%	4.5%	-8.1%
O=C(c1ccccc1)N(C(=O)c1ccccc1)c1ncnc2c1C(c1ccccc1)c1c(ccc3ccccc13)O2 (stereo unspecified)	?	-4.9	1.4%	/	27.0%	-1.8%
Cc1ccc(CNC(=O)Cn2cc3c(n2)-c2c(oc(C(=O)N4CCOCC4)c2C)CC3)cc1	/	?	/	/	/	-11.2%
O=C(CSc1ncnc2nc[nH]c12)c1ccc2ccccc2c1	22.0%	-14.0	-18.1%	-10.0%	5.22µM*	-2.4%
O=C(C1CCCN(Cc2ccccc2)C1)N1CCCCC1 (stereo unspecified)	/	-5.7	9.0%	1.1%	?	-2.2%
Cc1cc(-c2cc(NC(=O)Cc3c[nH]c4ccccc34)ccc2N(C)c2cccnc2)ccc1F	/	-37.4	/	/	/	/
COCC1CCN(Cc2cn(Cc3ccccc3)nc2-c2cc3ccccc3o2)CC1	?	5.3	-0.3%	-8.9%	30.9%	7.3%[57.1 µM]
COc1ccc(-c2noc(N(c3ccc(F)c(Cl)c3)c3nc(-c4ccc(OC)c(OC)c4)no3)n2)cc1OC	/	-9.1	/	/	/	-0.8%
CCOc1ccc(CNC(=O)c2ccc(NC(=O)N3CCSc4ncccc43)cc2)cc1OC	/	0.0	/	/	/	1.4%
COc1ccc(S(=O)(=O)N(C)C[C@@H]2Oc3c(NS(C)(=O)=O)cccc3C(=O)N([C@@H](C)CO)C[C@H]2C)cc1	/	-2.0	?	8.6%	/	/
Cc1ccc(NC(=O)c2cc(S(=O)(=O)NCCC3=CCCCC3)ccc2F)cc1F	?	-70.5*	17.0%	4.47µM*	?	5.6%
O=C(NCC1CCCCC1)c1cc2ccccc2cc1O	1.31µM*	-75.0*	-23.9%	12.6µM*	1.65µM*	1.2%
O=C(Oc1ccc(/C=N/NC(=O)c2ccccc2O)cc1)c1ccccc1	/	2.3	-4.1%	12.4%	6.57µM*	-11.7%
